Out of some 5,500 compounds screened, about 2,000 (36%) were called active. About 18% were inconclusive and are not listed. Rule as the data show it: active = normalized growth mostly below about 0.91 (no sharp cut-off); inconclusive = no clear call, values can overlap the other calls; inactive = mostly above about 0.92. The list shows a part of the results.
Test: chemical genetic growth profiling, strain panel (AID 1159580);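 also: tested at 20 µM; growth read once vehicle control cultures reached saturation at 30 °C; 1 = growth at the plate median or of vehicle wells; lower values mean less growth of the strain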
Details: growth OD

Measured: normalized growth

CC(C)(C)c1cc(C(C)(C)C)n(-c2ccc(N=Cc3cc(Br)cc(Br)c3O)cc2)n1
active: S. cerevisiae deletion strains, locus YAL013W, strain DEP1, hits give low values 0.157 | S. cerevisiae deletion strains, locus YBR229C, strain ROT2, hits give low values 0.204 | S. cerevisiae deletion strains, locus YCL061C, strain MRC1, hits give low values 0.194 | S. cerevisiae deletion strains, locus YDL101C, strain DUN1, hits give low values 0.193 | S. cerevisiae deletion strains, locus YDR150W, strain NUM1, hits give low values 0.355 | S. cerevisiae deletion strains, locus YEL061C, strain CIN8, hits give low values 0.152 | S. cerevisiae deletion strains, locus YGR078C, strain PAC10, hits give low values 0.0895 | S. cerevisiae deletion strains, locus YHR030C, strain SLT2, hits give low values 0.103 | S. cerevisiae deletion strains, locus YHR087W, strain rtc3, hits give low values 0.101 | S. cerevisiae deletion strains, locus YJR043C, strain POL32, hits give low values 0.357 | S. cerevisiae deletion strains, locus YJR075W, strain HOC1, hits give low values 0.119 | S. cerevisiae deletion strains, locus YKL190W, strain CNB1, hits give low values 0.187 | S. cerevisiae deletion strains, locus YLR039C, strain RIC1, hits give low values 0.074 | S. cerevisiae deletion strains, locus YLR058C, strain SHM2 (second series), hits give low values 0.318 | S. cerevisiae deletion strains, locus YLR085C, strain ARP6, hits give low values 0.12 | S. cerevisiae deletion strains, locus YLR262C, strain YPT6, hits give low values 0.0868 | S. cerevisiae deletion strains, locus YML094W, strain GIM5, hits give low values 0.209 | S. cerevisiae deletion strains, locus YMR219W, strain ESC1, hits give low values 0.219 | S. cerevisiae deletion strains, locus YMR263W, strain SAP30, hits give low values 0.163 | S. cerevisiae deletion strains, locus YNL153C, strain GIM3, hits give low values 0.267 | S. cerevisiae deletion strains, locus YNL298W, strain CLA4 (second series), hits give low values 0.174 | S. cerevisiae deletion strains, locus YNL322C, strain KRE1, hits give low values 0.679 | S. cerevisiae deletion strains, locus YNR030W, strain Alg12, hits give low values 0.468 | S. cerevisiae deletion strains, locus YPL055C, strain LGE1, hits give low values 0.172 | S. cerevisiae deletion strains, locus YPL241C, strain CIN2, hits give low values 0.64 | S. cerevisiae deletion strains, locus YPR135W, strain CTF4, hits give low values 0.276 | S. cerevisiae strains, strain wild type, hits give low values 0.141
